High-throughput results from PubChem.
MCL1-BIM inh – MCL1-BIM-BH3 interaction inhibition (human); GST-MCL1 / FITC-Bim-BH3 fluorescence polarization; inhibition, % at 10.9 µM; 0.68% of 320,000 active; AID 2057;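 active means inhibition above the mean inhibition of all tested compounds plus 3 SD, set per campaign, cut at about 40% in these data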;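 further: 0% = DMSO wells and 100% = unlabeled Bim-BH3 peptide control; higher means more loss of mP so more displacement of Bim peptide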
Target sequence (Q07820 whole entry, looked up): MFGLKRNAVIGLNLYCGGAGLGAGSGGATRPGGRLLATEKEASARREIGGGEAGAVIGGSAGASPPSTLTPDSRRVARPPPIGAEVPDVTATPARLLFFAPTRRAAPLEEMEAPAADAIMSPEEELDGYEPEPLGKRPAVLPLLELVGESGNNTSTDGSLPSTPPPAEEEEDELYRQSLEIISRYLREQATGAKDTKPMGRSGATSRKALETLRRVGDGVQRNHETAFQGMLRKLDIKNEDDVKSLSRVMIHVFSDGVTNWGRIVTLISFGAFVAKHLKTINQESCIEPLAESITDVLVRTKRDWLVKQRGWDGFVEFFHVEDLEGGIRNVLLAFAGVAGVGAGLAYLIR
E coli Lon inh – inhibitors of E. coli Lon protease; purified E. coli Lon protease, fluorescence polarization; inhibition, % at 7.94 µM; 0.42% of 360,000 active; AID 602123; in the data active means inhibition above about 13%, passing the limit was not always enough;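 further: 0% = enzyme with probe and DMSO and 100% = no enzyme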
MEX-5 binding – C. elegans MEX-5 TCR-2 RNA binding activity | 0.38% of 300,000 active | MEX-5/FITC-TCR2 RNA binding, fluorescence polarization; hits give low values | activity score (negative = inhibition of binding), % at 10 µM | Q9XUB2;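 active means inhibition past about -25% in most replicates, and total fluorescence under double the plate's negative control median, limit read from the data; inconclusive means replicates evenly split on the limit, or fluorescence at least double controls; inactive means too little inhibition in most replicates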;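 further: 0% = DMSO and -100% = 5 µM competing unlabeled TCR2 RNA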
GLD-1 TGE inh – GLD-1-TGE RNA interaction inhibition (C. elegans); purified GLD-1 + fluorescein TGE RNA, fluorescence polarization; inhibition, % at 5.96 µM; 0.44% of 320,000 active; AID 2280; Q17339;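 active means percent inhibition above a per-plate cutoff, the plate mean of test compounds plus 3 SD, cut at about 30% in these data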;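 further: 0% = DMSO wells with GLD-1 and probe and 100% = wells lacking GLD-1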
BCLXL inh – blocks human Bcl-xL binding to Bim BH3 peptide. Q07817. GST-Bcl-xL / FITC-Bim BH3 peptide fluorescence polarization. inhibition, % at 10.9 µM. 0.7% of 320,000 active;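 active means inhibition above the mean of all tested compounds plus 3 SD, cutoff set per campaign, cut at about 30% in these data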;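 further: 0% = DMSO wells and 100% = unlabeled Bim-BH3 peptide competitor; inhibitors lower millipolarization by displacing the labeled peptide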
Target sequence (Q07817 whole entry, looked up): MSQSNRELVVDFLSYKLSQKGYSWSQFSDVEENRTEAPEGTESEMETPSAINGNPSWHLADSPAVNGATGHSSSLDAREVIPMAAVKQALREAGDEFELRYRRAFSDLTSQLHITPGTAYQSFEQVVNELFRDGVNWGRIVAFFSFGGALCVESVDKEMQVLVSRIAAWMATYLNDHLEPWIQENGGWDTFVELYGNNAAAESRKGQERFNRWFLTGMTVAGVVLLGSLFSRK
Bcl-xL conf – counter-screen for MCL1 inhibitors: confirmation of human Bcl-xL inhibitors; shares compounds with MCL1-BIM inh; GST-Bcl-xL / FITC-Bim BH3 peptide FP binding; inhibition, % at 10.9 µM; 54% of 1,700 active;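 active means inhibition above a cutoff equal to the mean inhibition of all tested compounds plus 3 SD, cut at about 30% in these data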;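 further: 0% = DMSO wells and 100% = unlabeled Bim BH3 control peptide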
MCL1 inh confirm – MCL1-BIM-BH3 interaction inhibition, confirmation; shares compounds with MCL1-BIM inh; GST-MCL1 / FITC-Bim-BH3 fluorescence polarization; inhibition, % at 10.9 µM; 61% of 1,700 active; AID 2168;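 active means inhibition above the average of all tested compounds plus 3 SD, cut at about 40% in these data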;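 further: 0% = DMSO wells and 100% = unlabeled Bim-BH3 control peptide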
GLD-1 TGE cf – confirmation of C. elegans GLD-1 TGE RNA binding inhibitors | inhibition, % at 5.96 µM | shares compounds with GLD-1 TGE inh | AID 2459 | 10% of 550 active | GLD-1/FL-TGE RNA fluorescence polarization, biochemical;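 active means average inhibition across triplicates above the hit cutoff set in the primary screen, cut at about 32% in these data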;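 further: 0% = GLD-1 with RNA probe and DMSO and 100% = wells lacking GLD-1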
* hit, by the source's call; ? = inconclusive; . = no result shown. Only some compounds are listed: those with a hit (about 1.4% of all), similar ones and a draw of the others.

SMILES	MCL1-BIM inh	E coli Lon inh	MEX-5 binding	GLD-1 TGE inh	BCLXL inh	Bcl-xL conf	MCL1 inh confirm	GLD-1 TGE cf
COc1ccc(CN2C(=O)Cc3c2nc(N)c2c(N)nc(N4CCCCC4)c(C#N)c32)cc1	65.8*	.	-2.5	16.1	44.5*	5.6	-4.4	.
O=C(NCc1ccc2[nH]c3c(c2c1)CCCC3)N1CCOCC1	66.5*	.	-13.7	40.2*	64.3*	52.6*	72.4*	.
CC(=O)NCCNc1ccc([N+](=O)[O-])cn1	-0.9	1.5	-0.4	5.5	3.7	.	.	.
CCN1CCN(C(C(=O)NC2CCCCC2)c2cc3ccccc3o2)CC1 (stereo unspecified)	.	-5.7	.	.	.	.	.	.
CCOC(=O)N1CCc2[nH]c3ccc(C)cc3c2C1	62.5*	9.6	-6.2	52.8*	65.8*	9.3	8.3	10.7
COC(=O)C1=C(CSc2nc3c(cc2C#N)CN(C)CC3)OC(N)=C(C#N)C1c1ccc(F)cc1 (stereo unspecified)	74.0*	-17.7	-10.4	25.9	57.8*	23.6	20.5	.
CN1CCC[C@H]1CCNc1ccc2c(=O)c3ccccc3n(C)c2c1	.	-3.5	.	.	.	.	.	.
Cc1cc[n+](-c2[nH]c(=O)sc2/C=N/N=C(\[O-])CCn2c3ccccc3c3ccccc32)cc1	49.0*	8.8	.	21.8	26.8	18.8	50.1*	.
c1ccc(CN(Cc2ccccc2)c2nn[nH]n2)cc1	45.9*	-4.3	-0.8	-8.7	3.7	4.0	7.5	.
CCCCCCn1c(=O)n2n(c1=O)C[C@]1(OC(=O)Nc3c(C)noc3C)CN(S(=O)(=O)c3ccc(C)cc3)C[C@]1(O)C2	.	6.0	.	.	.	.	.	.
CCCC[C@@H]1CNC(=O)C(=O)N1CCCC	.	-0.9	.	.	.	.	.	.
COc1ccc(C2C(C(=O)c3ccco3)=C(O)C(=O)N2c2nnc(C)s2)cc1 (stereo unspecified)	32.0	0.8	-5.8	23.9	25.8	.	.	.
COc1ccc(NC(=O)c2ccc(-c3ccc(C(C)=O)cc3)o2)cn1	59.7*	0.7	.	56.6*	68.8*	55.3*	65.2*	44.9*
O=C1CCCC2=C1Sc1ccc(Cl)cc1N2	77.5*	18.4	?	50.0*	69.4*	63.6*	73.7*	11.4
CCOC(=O)c1c(N)sc2c1CCN(CCc1ccccc1)C2	-3.2	-43.2	0.0	-19.9	-1.2	.	.	.
Cc1cc(C(=O)N2CCC2(C)C(=O)NCC(C)(C)C)nn1C (stereo unspecified)	.	3.9	.	.	.	.	.	.
COC1OC(COC(=O)c2ccccc2)C(OC(=O)c2ccccc2)C1OC(=O)c1ccccc1 (stereo unspecified)	-4.0	5.8	0.8	10.1	2.0	.	.	.
COc1ccc(C(=O)NNC(=O)c2ccc3ccccc3n2)cc1	4.4	-5.5	.	3.5	-3.3	.	.	.
Cc1cccc(-n2c(SCc3cc(=O)n4ccsc4n3)nc3ccccc32)c1	66.7*	-3.1	-5.9	42.5*	73.4*	63.4*	88.8*	25.5
CN(C)c1ccc(/C=C/c2cc[n+]([O-])cc2)cc1	108.6*	.	?	51.6*	100.7*	88.6*	100.0*	.
Clc1ccc(Br)c(-c2nc3ccccc3[nH]2)c1	.	8.5	.	.	.	.	.	.
CCc1cccc2cc3c(N)c(C(=O)Nc4ccc(S(=O)(=O)N5CCCC5)cc4)sc3nc12	94.1*	-108.0	-24.3	60.7*	103.7*	43.0*	67.1*	.
CC(=O)c1ccc2c(c1)C1C=CCC1C(c1ccc(S(=O)(=O)N3CCOCC3)cc1)N2 (stereo unspecified)	9.6	-1.8	.	-0.8	22.4	.	.	.
N=C1/C(=C\c2ccc(SCc3ccco3)o2)C(=O)N=C2SC=NN12	62.7*	-74.9	-34.2*	20.5	50.5*	49.8*	68.4*	.
O=C(O)Cc1ccc(NS(=O)(=O)c2ccc3c(c2)OCCO3)cc1	.	-13.7	.	.	.	.	.	.
SMILES	MCL1-BIM inh	E coli Lon inh	MEX-5 binding	GLD-1 TGE inh	BCLXL inh	Bcl-xL conf	MCL1 inh confirm	GLD-1 TGE cf
Cc1ccc(S(=O)(=O)c2nc(C)oc2NCc2ccccc2)cc1	39.9*	.	0.9	10.6	9.7	9.9	57.2*	.
Cc1ccc(Cl)cc1NC(=O)c1ccccc1OCC(=O)N1CCOCC1	62.9*	4.8	-0.2	6.5	-4.1	7.5	12.6	.
CCOC(=O)/C(C#N)=C/c1cc2cc(C)c(C)cc2nc1Cl	-10.6	-14.7	-3.0	-9.2	-4.1	.	.	.
O=C(c1ccccc1NS(=O)(=O)c1ccccc1)N1CCCCCC1	-4.4	-9.1	3.2	1.4	0.2	.	.	.
O=C1C=C(Nc2cccc3cccnc23)c2ccccc2C1=O	58.7*	8.5	-31.2*	33.9*	54.9*	45.5*	46.2*	-4.3
Cc1cc(N2CCN(C(=O)c3ccco3)CC2)c2ccccc2n1	2.9	-7.4	0.4	3.5	-1.4	.	.	.
CCCNC(=O)C1(C)CCN(C(=O)c2ccc(F)c(Cl)c2)C1 (stereo unspecified)	.	-11.4	.	.	.	.	.	.
CCOC(=O)c1ccc(NC(=O)CN(c2ccc(C)cc2)S(=O)(=O)c2c(C)n[nH]c2C)cc1	105.7*	1.5	1.7	74.3*	92.2*	6.2	7.7	-0.1
O=C1CCCC(O)=C1N=Nc1ccc(C(=O)O)cc1	41.4*	-2.4	-26.3*	-1.8	8.0	3.6	8.8	.
Cc1ccc(Cc2c(-c3ccc(F)cc3)nc3c(C)cc(Br)cn23)cc1	.	-9.2	.	.	.	.	.	.
O=C(N/N=C/c1coc2ccc(Cl)cc2c1=O)c1ccc(O)cc1	.	-0.8	-3.6	.	.	.	.	.
CC(=O)c1sc2nc(-c3cccs3)cc(C(F)(F)F)c2c1N	68.5*	-20.7	-30.0*	-4.5	63.0*	73.7*	83.3*	.
COc1ccc(-c2csc(C(O)c3ccccc3)n2)cn1 (stereo unspecified)	.	0.3	.	.	.	.	.	.
Cc1oc(C(N)=O)nc1-c1ccccc1	47.9*	8.6	0.7	2.2	9.2	6.3	11.2	.
CCOc1ccc(/C=C/C(=O)Nc2ccc(OC)cc2[N+](=O)[O-])cc1	83.2*	5.6	?	63.0*	56.8*	59.9*	68.5*	.
COc1cccc(CN(C)C[C@H]2OCc3cnnn3CCCC(=O)N([C@@H](C)CO)C[C@@H]2C)c1	.	4.5	.	.	.	.	.	.
CCCN(CC(=O)Nc1ccccc1C)C(=O)c1cc2ccccc2oc1=O	.	-10.7	.	.	.	.	.	.
CCOc1ccc(N=C/C=C/c2ccccc2)c(O)c1	87.2*	14.0	-3.6	72.1*	83.8*	14.1	20.1	2.6
O=C(NCCN1CCC(n2c(=O)[nH]c3ccccc32)CC1)C(c1ccccc1)c1ccccc1	.	-0.8	.	.	.	.	.	.
COc1ccc(N2CCCC2)c(NC(=O)c2ccc(Br)o2)c1	55.8*	1.0	-5.9	38.0*	48.3*	21.7	16.4	41.1*
